Measured potencies and affinities stand elsewhere. Active and inactive are the calls of the source. The limit is not given here; nearly all actives have IC50 up to about 0.91 µM.
biological target: Calcium-dependent protein kinase 4 (Plasmodium falciparum (isolate 3D7)) (UniProt Q8IBS5); assay: PfCDPK4 kinase inhibitors, biochemical, TCAMS library (AID 1159588); conditions: recombinant PfCDPK4, Kinase-Glo ATP depletion luminescence
Sequence (Q8IBS5 whole entry, looked up): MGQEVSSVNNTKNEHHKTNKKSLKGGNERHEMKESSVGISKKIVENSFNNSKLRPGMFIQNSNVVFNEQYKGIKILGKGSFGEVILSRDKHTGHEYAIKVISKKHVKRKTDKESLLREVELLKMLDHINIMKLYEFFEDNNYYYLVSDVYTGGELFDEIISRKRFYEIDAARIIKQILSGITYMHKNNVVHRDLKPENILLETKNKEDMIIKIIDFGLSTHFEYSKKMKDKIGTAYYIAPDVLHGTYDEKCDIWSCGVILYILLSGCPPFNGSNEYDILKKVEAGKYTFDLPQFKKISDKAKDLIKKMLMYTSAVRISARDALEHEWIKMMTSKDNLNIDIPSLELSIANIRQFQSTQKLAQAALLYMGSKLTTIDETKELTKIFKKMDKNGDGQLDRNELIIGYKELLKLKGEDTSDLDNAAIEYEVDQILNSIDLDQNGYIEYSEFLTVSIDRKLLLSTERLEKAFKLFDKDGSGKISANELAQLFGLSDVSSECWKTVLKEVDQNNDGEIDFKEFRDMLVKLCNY

Row | SMILES | outcome
1 | CCN(CC)CCCNC(=O)/C(=C/C=C/c1cc2cc(Cl)c(Cl)cc2[nH]1)OC | inactive
2 | O=C1OC2(CN1CC1CCN(Cc3ccc(-n4ccnc4)cc3)C1)c1ccccc1-c1ccccc12 (stereo not given) | inactive
3 | Cc1ccc(NC(=O)c2ccc3ncccc3c2)cc1OC1CCN(CCC(C)C)CC1 | inactive
4 | Nc1ncc(-c2ccc(F)cc2)cc1-c1nc2ccc(Cl)cc2[nH]1 | inactive
5 | N#Cc1ccccc1N1CCN(C2CCC(NC(=O)c3n[nH]c4cc(C(F)(F)F)ccc34)CC2)CC1 (stereo not given) | inactive
6 | Cc1ccc(NC(=O)N2CCN(CCCCCNC(=O)/C=C/c3ccc(Cl)c(Cl)c3)CC2)cc1C | inactive
7 | Cc1nnc(NC(=O)c2cn(-c3ccccc3)nc2-c2ccccc2C)o1 | inactive
8 | CN1CCN(c2cc3c(cc2Cl)CCN3C(=O)Nc2ccc(NC(=O)c3ccc(C(F)(F)F)cc3)cc2)CC1 | inactive
9 | Cc1ccc(-c2ccc3c(c2)C=C(C(=O)NC2CCN(CCNC(=O)c4cccs4)CC2)CCC3)cc1 | inactive
10 | COC(=O)c1ccc(NC(=O)Nc2ccc(Cn3ncc(N4CCCNCC4)c(Cl)c3=O)cc2)cc1 | inactive
11 | CC1(C)N=C(N)N=C(N)N1OCCCOc1cc(Cl)cc(Cl)c1 | inactive
12 | O=C(Nc1ccc2ccccc2c1)c1ccc(CN2CCC(Cc3ccccc3)CC2)cc1 | inactive
13 | Cc1cc2c(cc1Cl)N(C(=O)Nc1cc(F)cc(-c3cncnc3)c1)CC2 | inactive
14 | COc1ccc(C2=CCN(c3ccc(Cl)c(Cl)c3)C2=O)cc1OCCN1CCCCC1 | inactive
15 | COc1ccc(CNC(=O)c2cnc3c(O)cccc3c2Nc2cccc(NC(=O)c3ccc(Cl)c([N+](=O)[O-])c3)c2)cc1 | inactive
